In the library only some 8.6% were active in any assay of this set; here they are far more common.
LASV entry inh: qHTS for Inhibitors of binding or entry into cells for Lassa Virus; Lassa virus pseudotyped entry inhibition, cell-based qHTS; Potency, µM (titrated, usually from 49.2 µM), without a hit: at the top dose activity change, negative = inhibition, usual class: inhibitors; actives 4.1% (n = 18,000); AID 720533, 2013
MARV entry inh: qHTS for Inhibitors of binding or entry into cells for Marburg Virus | Marburg virus pseudotype entry/binding inhibition, cell-based | Potency, µM (doses to about 49.2 µM), inactives show at the highest dose activity change, negative = inhibition, most hits filed as inhibitors | actives 6.5% (n = 18,000) | AID 720532, 2013
Starred values were filed as active, the others as inactive; ! = a repeat was not active; [ ] = remark or other dose. Calls come from the whole dose curve; tested in HEK293 cells. % is set by controls: 0 for no effect and ±100 for the full control effect; potency is the fitted concentration of half-maximal effect.

Results for O=C(OCc1cn([C@H]2C[C@H](c3ccc(Cl)cc3)N(C(=O)c3cccs3)C[C@H]2O)nn1)c1ccccc1 ?
MARV entry inh: -22%

Results for COc1ccccc1N1CCN(CCCCNC(=O)c2ccc3ccccc3c2)CC1 ?
LASV entry inh: 4%[17.8 µM]; MARV entry inh: -27%[17.8 µM]

Results for CCCCCCN1C[C@@H](n2cc(C3CC3)nn2)[C@H](O)C[C@H]1c1ccc(OC)cc1 ?
MARV entry inh: -20%

Results for CC(C)=CCN1C(=O)[C@@]2(CC(C)=CC[C@@H](COc3ccccc3)O2)c2ccccc21 ?
LASV entry inh: -17%[8.59 µM]; MARV entry inh: 3%[8.59 µM]

How did CC(Nc1oc(-c2ccccc2)nc1C(C)(C)C)c1ccccc1 (stereo unspecified) do in these assays?
MARV entry inh: -5%[8.59 µM]

How did COc1cc(Br)c(C[N+]2(CCOCCC3CCC4CC3C4(C)C)CCOCC2)cc1OC (stereo unspecified) do in these assays?
LASV entry inh: 4.5µM*; MARV entry inh: inconclusive

How did O=C1OC2(CCCCC2)CC2=C1[C@H]1O[C@](c3ccsc3)(Cc3c1ccc1ccccc31)O2 do in these assays?
LASV entry inh: 6%[8.59 µM]; MARV entry inh: 2%[8.59 µM]

How did O=S1(=O)c2cccc(Cl)c2OC[C@H](c2ccccc2)N1Cc1ccc(F)cc1F do in these assays?
LASV entry inh: -6%; MARV entry inh: inconclusive

How did NC(=Nc1ccccc1)NC(=O)c1nc(Cl)c(N)nc1N do in these assays?
LASV entry inh: 12%; MARV entry inh: inconclusive

What do the screens show for `CN1CCN(c2ccc(Nc3c4ccccc4nc4ccccc34)cc2)CC1`?
LASV entry inh: inconclusive; MARV entry inh: 2µM*

Results for CCC(=O)Nc1ccc(C)c(-c2ccc(C(=O)NCC3CC3)cc2)c1 ?
LASV entry inh: -18%; MARV entry inh: 36%

Results for O=C(Nc1cccc(C(=O)NC2CC2)c1)c1ccccc1 ?
LASV entry inh: 11%; MARV entry inh: 43%

Results for CCCCCCN1C[C@H](n2cc(C3CC3)nn2)[C@@H](O)C[C@H]1c1ccc(C)cc1 ?
LASV entry inh: -25%; MARV entry inh: -31%

How did COc1cc(C(C)=O)ccc1OCCCN1CCC(c2noc3cc(F)ccc23)CC1 do in these assays?
LASV entry inh: -13%; MARV entry inh: 6.3µM*

How did COC(=O)N[C@@H](c1ccco1)[C@]1(C(C)=O)CCCC1=O do in these assays?
LASV entry inh: 5%[8.59 µM]; MARV entry inh: inconclusive

What do the screens show for `COc1cccc([C@@H]2Oc3ccc(OC)cc3C(=O)[C@H]2OC(=O)NCCOc2ccccc2)c1`?
LASV entry inh: -4%; MARV entry inh: -10%

What do the screens show for `CCCCCCCCCCCCCCCCOCCOCCOCCOCCOCCOCCOCCOCCOCCOCCOCCOCCOCCOCCOCCOCCOCCOCCOCCOCCO`?
LASV entry inh: 16µM*; MARV entry inh: inconclusive

How did Cc1ncc2c(c1CNC(=O)c1cncs1)CCN(C(=O)c1csc(-c3cccs3)n1)C2 do in these assays?
LASV entry inh: -21%; MARV entry inh: 35µM*

What do the screens show for `C[C@H](NCCC(c1ccccc1)c1ccccc1)c1ccccc1`?
LASV entry inh: inconclusive; MARV entry inh: 10µM*

How did CC1=CC[C@@H](COc2ccccc2)O[C@@]2(C1)C(=O)Nc1ccccc12 do in these assays?
LASV entry inh: 32%[8.59 µM]; MARV entry inh: 21%[8.59 µM]

How did CC(=O)[C@H]1CC[C@H]2[C@@H]3CC[C@@H]4C[C@H](O)CC[C@]4(C)[C@H]3CC[C@]12C do in these assays?
LASV entry inh: -3%; MARV entry inh: 0%

What do the screens show for `CSc1ccc2c(c1)[C@H](N1CCN(C)CC1)Cc1ccccc1S2`?
LASV entry inh: 28µM*!; MARV entry inh: 11µM*

What do the screens show for `Oc1ccc2c3c1O[C@H]1c4[nH]c5c(c4C[C@@]4(O)[C@@H](C2)N(CC2CC2)CC[C@]314)C[C@@]1(O)[C@H]2Cc3ccc(O)c4c3[C@@]1(CCN2CC1CC1)[C@H]5O4`?
LASV entry inh: 8%; MARV entry inh: -19%

How did CCCCCC(=O)N1C[C@@H](n2cc(-c3ccc(F)cc3)nn2)[C@H](O)C[C@H]1c1ccccc1 do in these assays?
LASV entry inh: -15%; MARV entry inh: inconclusive

How did CC(=O)O.CC(=O)O.[Cd] do in these assays?
LASV entry inh: 7.9µM*; MARV entry inh: 2.8µM*

What do the screens show for `Oc1cc(O)c2c(c1)O[C@H](c1ccc(O)c(O)c1)[C@@H](O)C2`?
LASV entry inh: -8%; MARV entry inh: 9%

Results for COc1cc(C(=O)OCCCN2CCCN(CCCOC(=O)c3cc(OC)c(OC)c(OC)c3)CC2)cc(OC)c1OC ?
LASV entry inh: inconclusive; MARV entry inh: 7.1µM*

Results for CCC(=O)OC1CCC2C3CCc4cc(O)ccc4C3CC[C@]12C (stereo partly specified) ?
LASV entry inh: 158µM*; MARV entry inh: 0.001µM*

What do the screens show for `CCN1CCC[C@H]1CNC(=O)c1c(O)c(Cl)cc(Cl)c1OC`?
LASV entry inh: -2%; MARV entry inh: 14%

What do the screens show for `C[C@@H](C1=C(CCN(C)C)Cc2ccccc21)c1ccccn1`?
LASV entry inh: inconclusive; MARV entry inh: 18µM*

Results for O=C(OC1Cc2c(O)cc(O)cc2OC1c1cc(O)c(=O)c2c(O)c(O)cc(C3Oc4cc(O)cc(O)c4CC3OC(=O)c3cc(O)c(O)c(O)c3)c2c1)c1cc(O)c(O)c(O)c1 (stereo unspecified) ?
LASV entry inh: -16%; MARV entry inh: 1.3µM*

How did C[C@]12CC[C@H](OS(=O)(=O)O)CC1=CC[C@@H]1[C@@H]2CC[C@]2(C)C(=O)CC[C@@H]12 do in these assays?
LASV entry inh: -7%; MARV entry inh: -8%

How did CCCCCCCCc1ccc(-c2ccc(C(=O)O)cc2)cc1 do in these assays?
LASV entry inh: 9%; MARV entry inh: -1%

How did Cn1cc(CNC2CCN(c3cccc(NC(=O)c4cccnc4)c3)CC2)cn1 do in these assays?
LASV entry inh: -6%; MARV entry inh: -17%

How did Cc1nc2cc(NC(=O)[C@@H]3C[C@@H](Sc4ccccn4)CN3Cc3cccc(Cl)c3)ccc2s1 do in these assays?
LASV entry inh: -11%; MARV entry inh: -29%

Results for CCN1C(=O)NC(c2cccc(C(F)(F)F)c2)C(C(=O)OC)=C1C (stereo unspecified) ?
LASV entry inh: -4%[8.59 µM]; MARV entry inh: 23%[8.59 µM]

Results for CCN1C(=NCc2ccc3c(c2)OCO3)N[C@@H](c2ccccc2)[C@H](C(=O)OC)[C@H]1C ?
LASV entry inh: -11%[8.59 µM]; MARV entry inh: inconclusive

What do the screens show for `CCc1cc2c(nc1CC)CCN(CCC(C)=NO[C@@H](C)c1cn([C@H](CO)Cc3ccccc3)nn1)C2`?
LASV entry inh: 16%[8.59 µM]; MARV entry inh: -27%[8.59 µM]
